Measured values reported in PubChem BioAssay (NCI).
Compounds without any hit were thinned out: in the full panel of roughly 83,000, 20% have a hit.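 In brief: 96-well plates, 48 h treatment, single concentration, percent growth endpoint.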 Unmarked numbers belong to inactive results. The source made the active and inactive calls. How the source made its calls: active means growth percent below 10; inactive means the rest.

Legend:
Assay in all cases: NCI-60 one-dose screen, 48 h (100 = growth as untreated, 0 = no growth, -100 = all killed)
Settings in all cases: 10 µM unless noted
NCI-H23 lung = test system: NCI-H23 lung
NCI-H226 lung = test system: NCI-H226 lung
NCI-H322M lung = test system: NCI-H322M lung
HOP-62 NSCLC = test system: HOP-62 NSCLC
NCI-H460 lung = test system: NCI-H460 lung
HOP-92 NSCLC = test system: HOP-92 NSCLC
NCI-H522 lung = test system: NCI-H522 lung
A549/ATCC NSCLC = test system: A549/ATCC NSCLC
786-0 renal = test system: 786-0 renal
COLO 205 colon = test system: COLO 205 colon
DU-145 prostate = test system: DU-145 prostate
K-562 leukemia = test system: K-562 leukemia
MALME-3M melanoma = test system: MALME-3M melanoma
MDA-MB-231 breast = test system: MDA-MB-231 breast
RXF 393 renal = test system: RXF 393 renal
SF-268 CNS = test system: SF-268 CNS
SF-295 CNS = test system: SF-295 CNS
UACC-257 melanoma = test system: UACC-257 melanoma
M14 melanoma = test system: M14 melanoma
SF-539 CNS = test system: SF-539 CNS

Compound	growth (NCI-H23 lung)	growth (NCI-H226 lung)	growth (NCI-H322M lung)	growth (HOP-62 NSCLC)	growth (NCI-H460 lung)	growth (HOP-92 NSCLC)	growth (NCI-H522 lung)	growth (A549/ATCC NSCLC)	growth (786-0 renal)	growth (COLO 205 colon)	growth (DU-145 prostate)	growth (K-562 leukemia)	growth (MALME-3M melanoma)	growth (MDA-MB-231 breast)	growth (RXF 393 renal)	growth (SF-268 CNS)	growth (SF-295 CNS)	growth (UACC-257 melanoma)	growth (M14 melanoma)	growth (SF-539 CNS)
COc1ccc(C(=O)/C=C/c2c(Cl)c3c(c(OC)c2Cl)OCC(=O)N3)cc1	43.1%	62.9%	79.8%	21%	12%	74.5%	12.7%	61.1%	58.2%	62.1%	18.7%	3.42% (active)	66.8%	34.9%	36.3%	29.9%	32.1%	50%	17.7%	–
CCOc1ccc(Nc2nc(-c3c(C)nc4ncccn34)cs2)cc1	24.2%	52.1%	52.2%	17.9%	5.6% (active)	18.2%	-6.3% (active)	22.4%	9.74% (active)	-60.8% (active)	0.86% (active)	4.04% (active)	52.8%	-12.5% (active)	-1.2% (active)	28.4%	17.1%	78.8%	21.1%	–
COc1cc(C2C(C(=O)c3cccs3)=C(O)C(=O)N2CCN2CCOCC2)cc(OC)c1OC (stereo not drawn)	103%	103%	102%	107%	101%	99.8%	92.2%	104%	103%	111%	106%	116%	107%	111%	100%	97.9%	100%	108%	99.6%	–
CC(=O)C1=C(O)C=C2Oc3c(C(=O)/C=C/c4cc(C(F)(F)F)cc(C(F)(F)F)c4)c(O)c(C)c(O)c3[C@]2(C)C1=O	-55.8% (active)	-56.5% (active)	-44.8% (active)	-52.6% (active)	-32.6% (active)	-41.2% (active)	-36% (active)	-46.7% (active)	-46.3% (active)	-66.6% (active)	-71.4% (active)	-20.7% (active)	-65.6% (active)	-38.8% (active)	-48.6% (active)	-18.1% (active)	-17.4% (active)	-51.4% (active)	-59.1% (active)	–
O=C(CO[N+](=O)[O-])Nc1ccc(C(=O)/C=C/c2ccc3c(c2)OCO3)cc1	58.1%	107%	108%	112%	108%	77.3%	97.6%	88.9%	109%	113%	96.7%	59.1%	116%	87.4%	107%	82.4%	74.6%	92.9%	81.8%	–
COc1ccc(-c2cc(=O)[nH]c3c(OC)c4ccccc4c(OC)c23)cc1	19.2%	39.9%	41.8%	36.8%	8.71% (active)	73.9%	-17.2% (active)	23.6%	34.5%	-58.8% (active)	2.29% (active)	8.05% (active)	51.3%	35.6%	9.4% (active)	34.8%	8.09% (active)	73.8%	1.54% (active)	–
CC/C=C\C[C@H](F)C/C=C1/C(=O)C=C[C@@H]1C/C=C\CCCC(=O)OC	-12.6% (active)	25.4%	45.5%	-25.8% (active)	1.34% (active)	68.9%	-26.8% (active)	24.3%	5.15% (active)	-28.1% (active)	25.7%	-5.83% (active)	-13.6% (active)	3.26% (active)	-45.5% (active)	26%	4.48% (active)	-0.592% (active)	1.2% (active)	–
c1ccc2sc(SCCCn3ccnc3)nc2c1	81.4%	74.8%	98.7%	99.7%	97.8%	78.9%	50.4%	74.9%	104%	98.2%	101%	103%	96.1%	89.6%	95.2%	98.4%	97.4%	87.3%	102%	–
CCC(c1ccccc1)C(CC)c1ccc(O)c(O)c1 (stereo not drawn)	89.5%	97.4%	96.1%	124%	107%	83.6%	85.2%	98.6%	98.9%	125%	100%	87%	114%	109%	106%	92.1%	106%	97.3%	96.9%	–
Cc1cc2cc3cc(C)c(N(C)C)cc3nc2cc1N(C)C	23.9%	54.8%	22.3%	23.1%	8.26% (active)	-37% (active)	-11.7% (active)	7.53% (active)	28%	-23.8% (active)	25.4%	41.5%	28.4%	63.2%	24%	13.9%	19.4%	–	37.4%	8.78% (active)
CCN(CC)c1ccc(/C=C/C2=[N+](C)c3ccccc3C2(C)C)cc1	18.6%	9.04% (active)	27.2%	13.8%	3.05% (active)	-10.7% (active)	5.08% (active)	14.4%	8.12% (active)	4.92% (active)	14.3%	28.3%	19%	7.79% (active)	33.7%	17%	-19% (active)	–	22.4%	14.7%
CCOC(=O)CC(=O)c1c(C)cc(C)cc1C	111%	104%	114%	110%	105%	111%	62.5%	107%	98.3%	117%	110%	112%	113%	103%	100%	107%	103%	112%	99.6%	–
